Screening results (PubChem BioAssay)
RGS4 inh: Inhibitors of Regulator of G Protein Signaling (RGS) 4: qHTS; Regulator of G-protein signaling 4 (Homo sapiens), P49798; Transcreener GDP fluorescence polarization, RGS4-accelerated GTP hydrolysis; Potency, µM (highest dose often 114 µM), inactives show top-dose activity change, negative = inhibition, usual class: inhibitors; 390,000 tested, 0.039% active; note: % is set by controls: 0 for no effect and ±100 for the full control effect; nearly all actives have a fitted effect of over 75% in size
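MLSMR compounds (23 nl, pin-transferred) preincubated 10 min at room temperature with a 500nM (2x) first reagent, then RGS4 at 900nM (2x) plus Transcreener GDP mix added; fluorescence polarization (620/688 nm) read before and after 90 min at 30 °C.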
GLP-1R agonist: qHTS of GLP-1 Receptor Agonists. Potency, µM (series often up to 45.6 µM), for inactives: top-dose activation, actives largely listed as activators. Glucagon-like peptide 1 receptor (Homo sapiens), P43220. 380,000 tested, 0.007% active. HEK293 GLP-1R CRE-luciferase, luminescence, 4-6 h; cells express a hypersensitive GLP-1R form; note: % of control where 0% means no effect
GLP1R cytotox: qHTS of GLP-1 Receptor Inverse Agonists: Cytotox Screen | HEK293 cAMP-luciferase reporter cells, luminescence, 24 h | Potency, µM (titrated, usually from 38.3 µM), for the others: at the top dose activity change, negative = inhibition, hits mostly inhibitors | 410,000 tested, 0.13% active;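 note: loss of luciferase light is scored as toxicity; % is set by controls: 0 for no effect and ±100 for the full control effect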
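1536-well qHTS counterscreen of the MLSMR; 200 cells/uL, 12 h pre-incubation, 23 nL cpd, 24 h at 37 deg C 5% CO2, luciferase detection reagent, 12 min RT, luminescence. Inhibition = undesired.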
GLP-1R inv ag: qHTS of GLP-1 Receptor Inverse Agonists (Inhibition Mode). 410,000 tested, 1.6% active. HEK293 GLP-1R CRE-luciferase, luminescence, 24 h; GLP-1R form is constitutively active. Potency, µM (titrated, usually from 38.3 µM), inactives show at the highest dose activity change, negative = inhibition, actives largely listed as inhibitors; note: % is set by controls: 0 for no effect and ±100 for the full control effect; nearly all actives have a fitted effect of over 55% in size
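HEK293 cells stably co-expressing a cAMP-responsive luciferase reporter and constitutively active GLP-1R were seeded, incubated 12 h, then exposed to compounds for 24 h at 37 C. Luminescence was read 12 min after detection reagent; inverse agonists lower signal.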
PTHR1 agonist: qHTS for PTHR1 Agonists: Primary Screen | Potency, µM (series often up to 115 µM), inactives show at the highest dose activation, hits mostly activators | 410,000 tested, 0.075% active | AID 743266, 2014 | Parathyroid hormone/parathyroid hormone-related peptide receptor (Homo sapiens), Q03431 | HEK293 GP2 PTHR1 cells, GloSensor cAMP luminescence, 1 h; note: nearly all actives have a fitted effect of over 55% in size
Target sequence (Q03431 whole entry, looked up): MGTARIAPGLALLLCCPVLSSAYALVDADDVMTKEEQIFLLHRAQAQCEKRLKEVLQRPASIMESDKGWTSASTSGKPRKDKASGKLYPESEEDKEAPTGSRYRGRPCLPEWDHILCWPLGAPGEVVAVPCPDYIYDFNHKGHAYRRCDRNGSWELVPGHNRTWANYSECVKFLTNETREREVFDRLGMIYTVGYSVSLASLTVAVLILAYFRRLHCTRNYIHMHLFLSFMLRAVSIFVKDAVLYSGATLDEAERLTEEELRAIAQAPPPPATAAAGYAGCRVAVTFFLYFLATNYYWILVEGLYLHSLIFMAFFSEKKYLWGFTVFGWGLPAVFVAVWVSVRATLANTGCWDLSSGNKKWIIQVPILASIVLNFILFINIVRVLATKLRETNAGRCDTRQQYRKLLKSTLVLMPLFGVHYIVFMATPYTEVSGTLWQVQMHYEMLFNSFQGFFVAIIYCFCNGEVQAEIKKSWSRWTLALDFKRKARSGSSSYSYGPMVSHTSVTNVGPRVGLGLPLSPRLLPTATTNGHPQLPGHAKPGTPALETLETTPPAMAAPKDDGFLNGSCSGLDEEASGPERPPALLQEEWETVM
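HEK-293-derived GP2 cells expressing PTHR1 and a GloSensor cAMP reporter, 3,000/well, plated overnight, given luciferin plus IBMX (each 0.5 mM as added) for 1 h at 37 °C, then compound for 1 h at 37 °C. Luminescence was read after 15 min at room temperature.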
Starred values were filed as active, the others as inactive; i = inactive; ? = inconclusive; / = not tested or not shown; [ ] = dose if it differs, or a comment. Only some compounds are listed: those with a hit (about 1.7% of all), similar ones and a draw of the others. Calls come from the whole dose curve; as a rule, active = well fitted curve in the direction sought with a large enough effect; inconclusive = small, poorly fitted or top-dose-only effect, or another doubt; inactive = no such curve, though single readings can be large; an effect the other way counts as inactive or inconclusive. Potency is the fitted concentration of half-maximal effect.

SMILES	RGS4 inh	GLP-1R agonist	GLP1R cytotox	GLP-1R inv ag	PTHR1 agonist
O=C(COc1ccc(Br)cc1Br)NC(=O)NC1CCCC1	-2%	16%	-2%	?	-50%
COc1ccc(NC(=O)c2cc(C3CC3)nc3c2c(C)nn3-c2ccccc2)cc1OC	-6%	/	-3%	17%	-44%
CN(CC(=O)Nc1ccccc1C(F)(F)F)C(=O)CSc1nc(N)cc(N)n1	-27%	4%	-3%	-3%	9%
O=C(CN1C(=O)NC2(CCCCC2)C1=O)N1CCN(S(=O)(=O)c2ccc(F)cc2)CC1	-7%	-1%	-4%	-7%	-7%
Cc1oc(-c2ccc(Cl)cc2)nc1CS(=O)CC(=O)NCCN1CCCCCC1 (stereo not given)	-26%	-6%	-62%	?	i
O=C(CC1C[C@H](C(=O)N2CCCCC2)[C@@]2(CCc3ccccc3)c3[nH]c4ccccc4c3CCN2C1=O)NCc1ccco1 (stereo not given in full)	-15%	-4%	0%	3%	-25%
CCOc1cc(/C=N/NC(=O)Cc2ccc(C(F)(F)F)cc2[N+](=O)[O-])c(Br)cc1OC	-36%	-9%	-9%	-18%	29%[57.5 µM]
Cn1cc(/C=N/Nc2ccccc2)c2ccccc21	-32%	-4%	-37%	11µM*	i
O=C(Nc1ccc(Cl)cc1)N1CCCN(c2ccc(C(F)(F)F)cc2[N+](=O)[O-])CC1	8%	1%	?	2.8µM*	-24%
N#Cc1cccc(NC(=O)c2cc(C3CCCCN3C(=O)c3ccccc3)on2)c1 (stereo not given)	/	5%	-1%	?	-6%
O=C(Oc1cccc2cccnc12)c1ccc(N2C(=O)C3C4CCC(C4)C3C2=O)cc1 (stereo not given)	14%	0%	3.2µM*	2.8µM*	-15%
CCCn1c(SCC(O)c2cccc(OC)c2)nc2ccccc21 (stereo not given)	-4%	/	-14%	-27%	-64%
Cc1ccc(NC(=S)N=Nc2c(O)[nH]c3ccccc23)cc1	-15%	11%	4µM*	?	-4%
Cc1ccc(S(=O)(=O)N(C)C[C@@H]2OCc3cnnn3CCCC(=O)N([C@@H](C)CO)C[C@@H]2C)cc1	/	10%	10%	5%	-16%
S=C(NCc1ccccc1Cl)Nc1ccccc1Cl	-15%	18%	-2%	?	-7%
CCOc1ccc(C2NC(=O)c3c(COC)cc(C)nc3N2Cc2ccccc2)cc1OC (stereo not given)	-21%	-1%	2%	9%	-38%
CCC1CCCCN1C(=O)CSc1nnc(-c2c[nH]c3ccccc23)o1 (stereo not given)	-10%	5%	-26%	11µM*	i
CCCOc1cccc(NC(=O)c2c(-c3ccccc3)noc2C)c1	2%	-4%	-5%	?	i
CCOC(=O)CNC(=O)c1ccc(C)cc1	-41%	8%	-3%	3%	-6%
Cc1nc2c(-c3ccc(F)cc3)c(C)nn2c(C)c1CCC(=O)NC(C)CCc1ccco1 (stereo not given)	?	-1%	14%	7.1µM*	-17%
C=CCc1ccc(O)c(-c2cc(CC=C)ccc2O)c1	9%	2%	-3%	11µM*	-58%
CCn1cc2nc(SCc3cccc(C)c3)n(CCc3ccccc3)c(=O)c2n1	-11%	/	-22%	7.9µM*	-6%
NC(=O)c1ncn([C@@H]2O[C@H](CNCc3cc(Br)ccc3OCc3ccccc3)[C@@H](O)[C@H]2O)n1	10%	5%	4%	1%	-30%
CSc1ccc(Cn2c(C)c(C(=O)NCc3ccc(Cl)c(Cl)c3)sc2=O)cc1	/	-4%	-3%	?	-7%
CCC(C)n1c(SCc2ccccc2)nc2ccsc2c1=O (stereo not given)	-15%	1%	11%	7.9µM*	i
SMILES	RGS4 inh	GLP-1R agonist	GLP1R cytotox	GLP-1R inv ag	PTHR1 agonist
COc1cccc(NC(=O)CN(C)C(=O)c2ccc(Cl)c(S(=O)(=O)N3CCCCCC3)c2)c1	7%	16%	-5%	8.9µM*	-30%
O=C(CCCOc1ccc(Cl)cc1Cl)N1CCN(c2ccccn2)CC1	7%	8%	1%	0%	i
COC(=O)c1c(C(=O)OC)c2c(-c3ccccc3)cc3cccc1n32	/	9%	193%	8.9µM*	-31%
CCOC(=O)c1cc(-c2ccccc2)n(-c2cccc(C(=O)Nc3ccc(F)c(F)c3)c2)c1C	16%	/	-14%	?	-21%
CCOC(=O)c1cc2ccccc2n1C1CCN(C)CC1	/	-2%	-37%	-29%	-6%
O=C(c1cc(-c2ccccc2Cl)nc2ccccc12)N1CCC1	-37%	3%	-11%	7%	-17%
O=C1C=CC(=O)N1CCNc1ncc(C(F)(F)F)cc1Cl	?	6%	?	11µM*	-29%
CCOc1ccc(-c2nc(CSCC(=O)NC3CCN(Cc4ccccc4)CC3)c(C)o2)cc1	/	8%	6%	8.9µM*	-31%
CCOc1ccc(S(=O)(=O)Nc2ccc(-c3ccc(N4CCCC4)nn3)cc2)cc1	5%	/	-12%	7%	i
COc1ccc2oc(=O)cc(CN3CCN(c4ccccc4F)CC3)c2c1	8%	/	-1%	0%	-33%
COc1ccc2c(c1)c1nc3ccccc3nc1n2CCn1c(=O)oc2ccccc21	-24%	-11%	3%	-3%	0.4µM*
Cc1cc(C)c(NC(=O)C(C)n2nnc3sc4c(c3c2=O)CCCC4)c(C)c1 (stereo not given)	27%	/	3%	6%	-10%
Cc1ccccc1OCCSc1nc2ccc(NC(=O)c3cccs3)cc2s1	-21%	/	7%	13µM*	i
COc1ccc(-c2csc(N(CCCN(C)C)C(=O)c3ccccc3Cl)n2)cc1	-17%	-5%	?	?	i
Cc1ccc(C(=O)Nc2nc(C(C)(C)C)cs2)s1	-15%	3%	16%	?	-16%[57.5 µM]
O=C(Nc1ccccc1Cl)NN1CCCCCC1	21%	27%	1%	2µM*	-6%
